Active and inactive are the calls of the source. The rule behind the calls is not given here.
The compounds below were run against Pantothenate synthetase (Mycobacterium tuberculosis (strain ATCC 25618 / H37Rv)) (UniProt P9WIL5) (assay: Coupled enzyme confirmation of inhibitors against recombinant Mtb PanC (AID 375;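 note: 0% = full reaction with vehicle and 100% = no enzyme background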)). Settings: coupled enzyme assay; at 10 µM, hits give high values.
Sequence of Pantothenate synthetase (Mycobacterium tuberculosis (strain ATCC 25618 / H37Rv)) (P9WIL5 whole entry, looked up): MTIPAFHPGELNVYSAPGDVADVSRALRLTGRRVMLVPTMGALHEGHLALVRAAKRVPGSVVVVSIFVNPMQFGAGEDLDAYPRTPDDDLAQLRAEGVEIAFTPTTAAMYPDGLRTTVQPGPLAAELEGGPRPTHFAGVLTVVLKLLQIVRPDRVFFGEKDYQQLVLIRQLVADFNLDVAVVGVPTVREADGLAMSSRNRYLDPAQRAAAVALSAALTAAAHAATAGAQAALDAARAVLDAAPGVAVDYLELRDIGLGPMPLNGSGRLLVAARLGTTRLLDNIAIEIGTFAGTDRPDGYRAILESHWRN
With CSc1ccccc1NS(=O)(=O)c1ccccc1 the inhibition was 3% (inactive).
CCN(CC)C(=O)c1sc2nc(-c3cccs3)cc(-c3cccs3)c2c1N was tested, and the inhibition was 0% (inactive).
CC(=O)N1CCC(N(C(=O)Nc2ccc(C)c(C)c2)C2CCCC2)CC1 was tested, and the inhibition was 0% (inactive).
With c1ccc(CSc2nnc(-c3cccs3)n2Cc2ccco2)cc1 the inhibition was 0% (inactive).
O=C(CCS(=O)(=O)c1cccc2nsnc12)N1CCN(Cc2ccc3c(c2)OCO3)CC1 was tested, and the inhibition was 0% (inactive).
For CCc1c(C(=O)N2CCOCC2)csc1C, the inhibition was 0% (inactive).
CCOC(=O)c1c(C)[nH]c(C)c1C(=O)COc1ccc(NC(=O)c2ccco2)cc1 was tested, and the inhibition was 1% (inactive).
With COc1cc(-c2nnc(SCC(=O)c3cc(C)n(CC4CCCO4)c3C)o2)cc(OC)c1OC (stereo not given) the inhibition was 0% (inactive).
For O=C(O)c1cc(=O)c2c(OCC(O)COc3cccc4oc(C(=O)O)cc(=O)c34)cccc2o1, the inhibition was 1% (inactive).
For CCOC(=O)c1cccc(NC(=O)c2ccco2)c1, the inhibition was 0% (inactive).
With CCOc1ccc(OCc2ccc(C(=O)Nc3cccc(C)n3)o2)cc1 the inhibition was 7% (inactive).
With Cc1c(C#N)c(N)c(C(=O)c2ccccc2)n1Cc1ccccc1 the inhibition was 0% (inactive).
In the case of CCN1C(=O)/C(=C/N(C)c2ccccc2)OC1=S, the inhibition is reported as 4% (inactive).
With Cc1ccc(-n2c(=O)c(C#N)cc3c(=O)n4ccccc4nc32)cc1 the inhibition was 0% (inactive).
With COc1cc(C(=O)Nc2cc(Cl)ccc2C)c(-n2cnnn2)cc1OC the inhibition was 9% (inactive).
In the case of Cc1c(C(=O)OCC(C)(C)CN(C)C)oc2ccccc12, the inhibition is reported as 1% (inactive).
For CCc1nc(N)c(C#N)c(-c2ccc(OC)c(OC)c2)c1C, the inhibition was 2% (inactive).
With Cc1onc(-c2c(Cl)cccc2Cl)c1C(=O)N1CCc2ccccc21 the inhibition was 0% (inactive).
With CN(C(=O)c1ccco1)c1nnc(C23CC4CC(CC(C4)C2)C3)s1 the inhibition was 0% (inactive).
O=c1c2ccccc2nc(SCc2cn3ccsc3n2)n1-c1ccc(F)cc1 was tested, and the inhibition was 0% (inactive).
In the case of CCN(CC)S(=O)(=O)c1ccc2c(c1)c(=O)c(C(=O)NCCOC)cn2C, the inhibition is reported as 1% (inactive).
For S=c1[nH]c2ccc(Cl)cc2[nH]1, the inhibition was 9% (inactive).
O=C1OCCC1Sc1ncnc2sccc12 (stereo not given) was tested, and the inhibition was 0% (inactive).
With CCCc1cc(=O)oc2c(C)c3occ(C)c3cc12 the inhibition was 1% (inactive).
CC(C)c1ccc(C(O)c2cnc(C(C)C)n2C)cc1 (stereo not given) was tested, and the inhibition was 1% (inactive).
O=C(NCc1ccc2c(c1)OCO2)c1ccccn1 was tested, and the inhibition was 6% (inactive).
For COc1cc(C2C(C#N)=C(N)Oc3cc(N)ccc32)cc(OC)c1OC (stereo not given), the inhibition was 2% (inactive).
CCN(CC)C(=O)C1CCCc2c1[nH]c1ccc(Cl)cc21 (stereo not given) was tested, and the inhibition was 0% (inactive).
In the case of N#Cc1nc(-c2ccccc2Cl)oc1N1CCOCC1, the inhibition is reported as 0% (inactive).
With CC(=O)Nc1ccc(Oc2cc(C#N)c(C#N)cc2N2CCCCCC2)cc1 the inhibition was 0% (inactive).
COc1ccccc1C(=O)NCC(c1cccnc1)N(C)C (stereo not given) was tested, and the inhibition was 0% (inactive).
In the case of COc1ccc2cc(C(c3nnnn3C3CCCCC3)N3CCCCCC3)c3nnnn3c2c1 (stereo not given), the inhibition is reported as 3% (inactive).
With CCOC(=O)Nc1ccc2c(c1)N(C(=O)CCN1CCOCC1)c1ccccc1S2 the inhibition was 3% (inactive).
Cc1cc(/N=C/N(C)C)on1 was tested, and the inhibition was 0% (inactive).
CC(=O)C1=C(C)NC(C)=C(C(C)=O)C1c1cccs1 was tested, and the inhibition was 0% (inactive).
For COc1ccc(Cl)c(NCCC(=O)O)c1, the inhibition was 0% (inactive).
COc1cc(OC)c(-c2nn3c(C4CCCCC4)nnc3s2)cc1OC was tested, and the inhibition was 0% (inactive).
For O=C1C2C3C=CC(C3)C2C(=O)N1CNc1ccc(O)cc1 (stereo not given), the inhibition was 3% (inactive).
For O=C1CC(c2cccc(Cl)c2)Cc2nc(N3CCN(c4ccccc4)CC3)ncc21 (stereo not given), the inhibition was 0% (inactive).
In the case of Cc1ccc(C(=O)Nc2ccc3c(c2)OCO3)cc1S(=O)(=O)N1CCCC1, the inhibition is reported as 0% (inactive).

— PubChem BioAssay
